Data published in PubChem BioAssay (Tox21).
Results filed as inconclusive are left out. Entries that show only a call come without a potency. Unmarked numbers belong to inactive results. Active and inactive are the calls of the source. The call rests on the fitted dose curve; in most records, active means well fitted cell-killing curve with a large enough effect in the repeat runs; inconclusive means weak or mixed curves, or effect the other way; inactive means flat fitted curve, though single readings scatter.
Potency means the concentration at half of the fitted maximal effect.

Test: cAMP Responsive Elements (CRE) small molecule antagonists, cell-based qHTS assay: qHTS cell viability counter screen (AID 2060913); further: nearly all actives have a fitted effect of over 40% in size
Conditions: CRE-bla HEK293T viability, CellTiter-Glo luminescence, 5 h; series mostly up to 92.4 µM
Summary of the method: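 CRE-bla HEK293T cells (2,000/well, 18 h) given compound plus NKH477 0.25 uM final for 3 h at 37C; viability counter-screen by CellTiter-Glo luminescence in same wells after 30 min.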
With O=C(OCC1(COC(=O)c2cccnc2)CCCC(COC(=O)c2cccnc2)(COC(=O)c2cccnc2)C1O)c1cccnc1 the Potency was “inactive”.
In the case of C=C1CC[C@H]2O[C@]2(C)CC[C@@H]2[C@@H]1CC2(C)C, the Potency is reported as “inactive”.
For CC(C)C(=O)OCC(C)(C)C(O)C(C)C (stereo not given), the Potency was “inactive”.
For CCN(C=O)CC, the Potency was “inactive”.
In the case of CC1=CC=C(C(C)C)CC1, the Potency is reported as “inactive”.
With C=C(C)C1CC=C(C)C(=O)C1 (stereo not given) the Potency was “inactive”.
For COc1cc2c(cc1OC)-c1cc(=Nc3c(C)cc(C)cc3C)n(C)c(=O)n1CC2, the Potency was “inactive”.
For CC(=O)OCc1ccc2c(c1)OCO2, the Potency was “inactive”.
With CC(CC=O)CCCC(C)(C)O (stereo not given) the Potency was “inactive”.
In the case of C=Cc1ccc(C(C)(C)C)cc1, the Potency is reported as “inactive”.
For CCCCOC(=O)CCCCC(=O)OCCCC, the Potency was “inactive”.
In the case of CC(C)CCC(=O)CCC(C)C, the Potency is reported as “inactive”.
Work on O=C(O)c1ccc2c(c1)nc(C(=O)NC1CCN(C3CC3)CC1)n2Cc1cc(-c2ccc(Cl)s2)on1 yielded a viability change, negative = cytotoxic of -0.942% [at 18.9 µM].
With CC(C)CC(C)CC(O)CC(C)C (stereo not given) the Potency was “inactive”.
In the case of C[C@@]12CCC[C@H]1[C@@H]1CC[C@H]3C[C@@H](O)CC[C@]3(C)[C@H]1CC2, the Potency is reported as “inactive”.
With CCOCOCC the Potency was “inactive”.
With Cn1ccnc1 the Potency was “inactive”.
For CCC(C)(O)CCC=C(C)C (stereo not given), the Potency was “inactive”.
In the case of CC(C)NC(=O)NC(C)C, the Potency is reported as “inactive”.
For O=S1(=O)CC(Cl)(Cl)C(Cl)(Cl)C1, the Potency was 15.4 µM (active).
With CN(C)CCCN1c2ccccc2Sc2ccc(C(F)(F)F)cc21 the Potency was “inactive”.
In the case of O=C1OC(=O)c2cccc3cccc1c23, the Potency is reported as “inactive”.
For C=CCc1cc(OC)c(O)c(C(=O)NCCO)c1, the Potency was “inactive”.
For CC(=O)/C=C/C1C(C)=CCCC1(C)C (stereo not given), the Potency was “inactive”.
For C=CCCC(=O)O, the Potency was “inactive”.
With Cc1ncc([N+](=O)[O-])n1C the Potency was “inactive”.
With NS(=O)(=O)c1ccccc1Cl the Potency was “inactive”.
In the case of CC(O)CN (stereo not given), the Potency is reported as “inactive”.
In the case of Cc1c(N)cccc1N, the Potency is reported as “inactive”.
With CCCCCCCCCCCC(=O)OC[C@@H](O)[C@H]1OC[C@H](OCCO)[C@H]1OCCO the Potency was “inactive”.
For CC(=O)c1ccc2c(c1)CCCC2, the Potency was “inactive”.
For CC(CC(=O)Cl)CC(C)(C)C (stereo not given), the Potency was “inactive”.
With CC1=C(C)S(=O)(=O)CCS1(=O)=O the Potency was “inactive”.
In the case of C[C@@H]1O[C@@H](O[C@@H]2[C@@H](O)[C@H](OCCc3ccc(O)c(O)c3)O[C@H](CO[C@@H]3O[C@H](CO)[C@@H](O)[C@H](O)[C@H]3O)[C@H]2OC(=O)/C=C/c2ccc(O)c(O)c2)[C@H](O)[C@H](O)[C@H]1O, the Potency is reported as “inactive”.
For CC(CCc1ccc2c(c1)OCO2)NN (stereo not given), the Potency was “inactive”.
For CN(C)C(=O)Nc1ccc(Oc2ccc(Cl)cc2)cc1, the Potency was “inactive”.
In the case of CCCNC(C)C(=O)Nc1c(C)csc1C(=O)OC (stereo not given), the Potency is reported as “inactive”.
In the case of CC1CN(c2ccccc2)NC1=O (stereo not given), the Potency is reported as “inactive”.
With C/C(=N/NC(=O)c1ccncc1)C(=O)O the Potency was “inactive”.
In the case of COCCOCCOCCOCCO, the Potency is reported as “inactive”.

Test: cAMP Responsive Elements (CRE) small molecule agonists, cell-based qHTS assay: qHTS cell viability counter screen (AID 2060914);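 further: viability read after 3 h of compound exposure; nearly all actives have a fitted effect of over 50% in size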
Conditions: CRE-bla HEK293T viability, CellTiter-Glo luminescence, 5 h; series mostly up to 92.4 µM
Summary of the method: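 HEK 293T CRE-bla; DMEM + 10% dialyzed FBS, 25 mM HEPES; 18 h pre-incubation; compound 3 h, 37 °C/5% CO2; CellTiter-Glo added after reporter read; luminescence after 30 min RT.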
In the case of O=C(OCC1(COC(=O)c2cccnc2)CCCC(COC(=O)c2cccnc2)(COC(=O)c2cccnc2)C1O)c1cccnc1, the Potency is reported as “inactive”.
In the case of C=C1CC[C@H]2O[C@]2(C)CC[C@@H]2[C@@H]1CC2(C)C, the Potency is reported as “inactive”.
For CC(C)C(=O)OCC(C)(C)C(O)C(C)C (stereo not given), the Potency was “inactive”.
In the case of CCN(C=O)CC, the Potency is reported as “inactive”.
For CC1=CC=C(C(C)C)CC1, the Potency was “inactive”.
In the case of C=C(C)C1CC=C(C)C(=O)C1 (stereo not given), the Potency is reported as “inactive”.
In the case of COc1cc2c(cc1OC)-c1cc(=Nc3c(C)cc(C)cc3C)n(C)c(=O)n1CC2, the Potency is reported as “inactive”.
With CC(=O)OCc1ccc2c(c1)OCO2 the Potency was “inactive”.
For CC(CC=O)CCCC(C)(C)O (stereo not given), the Potency was “inactive”.
For C=Cc1ccc(C(C)(C)C)cc1, the Potency was “inactive”.
For CCCCOC(=O)CCCCC(=O)OCCCC, the Potency was “inactive”.
For CC(C)CCC(=O)CCC(C)C, the Potency was “inactive”.
Work on O=C(O)c1ccc2c(c1)nc(C(=O)NC1CCN(C3CC3)CC1)n2Cc1cc(-c2ccc(Cl)s2)on1 yielded an activity change, negative = cytotoxicity of -9.02% [at 18.9 µM].
With CC(C)CC(C)CC(O)CC(C)C (stereo not given) the Potency was “inactive”.
With C[C@@]12CCC[C@H]1[C@@H]1CC[C@H]3C[C@@H](O)CC[C@]3(C)[C@H]1CC2 the Potency was “inactive”.
For CCOCOCC, the Potency was “inactive”.
With Cn1ccnc1 the Potency was “inactive”.
With CCC(C)(O)CCC=C(C)C (stereo not given) the Potency was “inactive”.
For CC(C)NC(=O)NC(C)C, the Potency was “inactive”.
With O=S1(=O)CC(Cl)(Cl)C(Cl)(Cl)C1 the Potency was 34.4 µM (active).
In the case of CN(C)CCCN1c2ccccc2Sc2ccc(C(F)(F)F)cc21, the Potency is reported as “inactive”.
With O=C1OC(=O)c2cccc3cccc1c23 the Potency was “inactive”.
With C=CCc1cc(OC)c(O)c(C(=O)NCCO)c1 the Potency was “inactive”.
With CC(=O)/C=C/C1C(C)=CCCC1(C)C (stereo not given) the Potency was “inactive”.
For C=CCCC(=O)O, the Potency was “inactive”.
With Cc1ncc([N+](=O)[O-])n1C the Potency was “inactive”.
With NS(=O)(=O)c1ccccc1Cl the Potency was “inactive”.
For CC(O)CN (stereo not given), the Potency was “inactive”.
In the case of Cc1c(N)cccc1N, the Potency is reported as “inactive”.
In the case of CCCCCCCCCCCC(=O)OC[C@@H](O)[C@H]1OC[C@H](OCCO)[C@H]1OCCO, the Potency is reported as “inactive”.
For CC(=O)c1ccc2c(c1)CCCC2, the Potency was “inactive”.
With CC(CC(=O)Cl)CC(C)(C)C (stereo not given) the Potency was “inactive”.
For CC1=C(C)S(=O)(=O)CCS1(=O)=O, the Potency was “inactive”.
With C[C@@H]1O[C@@H](O[C@@H]2[C@@H](O)[C@H](OCCc3ccc(O)c(O)c3)O[C@H](CO[C@@H]3O[C@H](CO)[C@@H](O)[C@H](O)[C@H]3O)[C@H]2OC(=O)/C=C/c2ccc(O)c(O)c2)[C@H](O)[C@H](O)[C@H]1O the Potency was “inactive”.
For CC(CCc1ccc2c(c1)OCO2)NN (stereo not given), the Potency was “inactive”.
With CN(C)C(=O)Nc1ccc(Oc2ccc(Cl)cc2)cc1 the Potency was “inactive”.
In the case of CCCNC(C)C(=O)Nc1c(C)csc1C(=O)OC (stereo not given), the Potency is reported as “inactive”.
With CC1CN(c2ccccc2)NC1=O (stereo not given) the Potency was “inactive”.
With C/C(=N/NC(=O)c1ccncc1)C(=O)O the Potency was “inactive”.
For COCCOCCOCCOCCO, the Potency was “inactive”.
